This note sets out measurements from PubChem BioAssay (NCATS).

Results filed as inconclusive are left out. A number with no mark means an inactive call. The source made the active and inactive calls. Calls follow the shape of the dose curve; as a rule, active = well fitted inhibition curve with a large enough effect; inconclusive = small, poorly fitted or top-dose-only effect; inactive = flat fitted curve, though single readings scatter.
Potency is read from the fitted curve at half-maximal effect.

One assay deals with TAB109. Put plainly: qHTS profiling for inhibitors of Plasmodium falciparum proliferation (AID 504749). Also: nearly all actives have a fitted effect of over 60% in size.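 As to activity, negative = inhibition: 0% = DMSO vehicle and full inhibition = artemisinin control.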 The conditions noted are these: P. falciparum in erythrocytes, SYBR Green DNA, 72 h; series mostly up to 28.7 µM; activity, negative = inhibition: at the top concentration. In short, it runs like this:
(§1)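 Quantitative HTS: compounds pinned into medium, infected erythrocytes added (0.3% parasitemia, 2.5% hematocrit), 72 h culture at 37 C under 5% CO2. Saponin/Triton lysis with SYBR Green I, overnight RT, then fluorescence read.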
(In general: qHTS replaces the single test concentration by a dilution series.)
On to `O=C(O)[C@@H](O)[C@@H](O)[C@H](O)[C@H](O)CO`, for which the Potency is 10 µM (active).
`N[C@@H](Cc1ccccc1)C(=O)O`: the “activity, negative = inhibition” value is 0.829%.
As to `C[C@]12CC[C@H]3c4ccc(O)cc4CC[C@@H]3[C@H]1CC[C@@H]2OP(=O)(O)O`, the “activity, negative = inhibition” value was 12.6%.

For another assay, the system named is W2. Described as above. The conditions noted are these: P. falciparum in erythrocytes, SYBR Green DNA, 72 h; series mostly up to 28.7 µM; activity, negative = inhibition: at the top concentration. In short, it runs like this:
as §1
Turning to `O=C(O)[C@@H](O)[C@@H](O)[C@H](O)[C@H](O)CO`, the Potency was 4.78 µM (active).
As for `N[C@@H](Cc1ccccc1)C(=O)O`, the “activity, negative = inhibition” value was 11.2%.
As to `C[C@]12CC[C@H]3c4ccc(O)cc4CC[C@@H]3[C@H]1CC[C@@H]2OP(=O)(O)O`, the “activity, negative = inhibition” value is -3.02%.
